This passage reports growth results from PubChem BioAssay (NCI).

Compounds without any hit were thinned out: in the full panel of roughly 83,000, 20% have a hit.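 Testing used 96-well plates and a 48-hour single-concentration exposure. Example: -40 means 40% of the starting cells died.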 Active and inactive are the calls of the source. Rule for the calls: active = growth percent below 10; inactive = the rest.

The subject of the assay is HL-60(TB) leukemia. Nature of the assay: NCI-60 one-dose screen, 48 h (100 = growth as untreated, 0 = no growth, -100 = all killed). The note with it: 10 µM unless noted.
Take `CN(C)C(=O)c1ccccc1-n1cnc2ccccc2c1=O`: the growth is 99.1% (inactive).

Consider `Oc1[nH]c2ccccc2c1Nn1c(N=N/C=c2/ccc3c(c2)C=NN=3)n[nH]c1=S`, for which the growth is 139% (inactive).

As to `O=C(/C=C1\C=CN(CCCCF)c2ccccc21)n1ccc2ccccc21`, the growth is 121% (inactive).

Take `COc1cc(-c2nc3ccc(-c4nnc(SCC(=O)Nc5ccc(C(=O)/C=C/c6ccc(Cl)cc6)cc5)o4)cc3[nH]2)cc(OC)c1OC`: the growth is 92.5% (inactive).

Take `C[C@@H](Nc1ncnc2ccc(-c3cnc(Cl)c(NS(C)(=O)=O)c3)cc12)c1ccccc1`: the growth is 39% (inactive).

As for `O=S(=O)(NCCCNc1nccc(-c2[nH]c(-c3ccccc3)nc2-c2ccc(F)c(O)c2)n1)c1cccc2ccccc12`, the growth is 59.4% (inactive).

For `CCNC(=O)N1CCc2cc(OC)c(OCCc3ccc(OC)c(N)c3)cc2C1c1cc(C)c(C)cc1C` (stereo not given), the growth was 22.1% (inactive).

For `Cn1cc(C2=C(c3coc4cc(Br)ccc34)C(=O)NC2=O)c2ccccc21`, the growth is 44.5% (inactive).

`N#Cc1c(-c2cccs2)cc(-c2cnccn2)nc1SCC(=O)NNC(=S)Nc1ccc(F)cc1`: the growth is 122% (inactive).

As to `CCOC(=O)c1nn(-c2ccccc2)c(=O)c2c(N)c(C#N)c(-c3cccs3)cc12`, the growth is 113% (inactive).

In the case of `COC(=O)N1CCN(CCNCc2ccc(NC(=O)c3ccc(C)c(C#Cc4cnc5cccnn45)c3)cc2C(F)(F)F)CC1`, the growth is -12.3% (active).

As to `Cc1cccc(N2CCN(C3=C(Cl)C(=O)c4ncccc4C3=O)CC2)c1`, the growth was 7.3% (active).

Consider `CC1=C2C(=C[C@@](C)(COS(N)(=O)=O)[C@@H]2O)C(=O)[C@](C)(O)C12CC2`, for which the growth was 61.4% (inactive).

Turning to `CN1CCN(Cc2ccc(/C=N/Nc3ccnc4cc(Cl)ccc34)cc2)CC1`, the growth is 72.4% (inactive).

With `O=C(NCCCCCCNC(=O)c1c2c(nc3ccccc13)-c1cccnc1SC2)c1c2c(nc3ccccc13)-c1cccnc1SC2`, the growth is 24% (inactive).

Regarding `COC(=O)[C@@]1(C)CC[C@]2(C)CC[C@]3(C)C(=CC(=O)[C@@H]4[C@@]5(C)Cc6c(n(CC#CCN7CCN(C)CC7)c7ccccc67)C(C)(C)[C@@H]5CC[C@]43C)[C@@H]2C1`, the growth was 3.4% (active).

For `Cn1cc(-c2nnc(N)nc2-c2c[nH]c3ccc(F)cc23)c2cc(F)ccc21`, the growth was 61.7% (inactive).

Consider `CCOC(=O)c1c(NC(=O)c2cccc(C(F)(F)F)c2)sc2c(CN3CCN(C)CC3)c(O)ccc12`, for which the growth was -31% (active).

For the compound `O=C(/C=C1\C=CN(CCCCO)c2ccccc21)n1ccc2ccccc21`, the growth was 114% (inactive).

Consider `C#CCOc1cccc(/C(N)=N/C(N)=N/c2nc3ccccc3s2)c1`, for which the growth is 88.8% (inactive).

For the compound `COc1ccc(C(=O)c2c(N)c(C#N)cn2-c2ccccc2OC)cc1`, the growth is -7.7% (active).

As for `CNC(=O)Nc1ccc(Nc2cc(-c3ccc(-n4cccn4)cc3)[nH]n2)c(C)c1`, the growth is 92.7% (inactive).

Regarding `O=S(=O)(Nc1cc(Cl)c(F)c(Cl)c1)c1ccc(-c2cnc(C3CC3)o2)cc1`, the growth is 14.1% (inactive).

For `O=C(CCCCCCNC(=O)C(O)(O)C(F)(F)F)Nc1ncc(-c2ccccc2)s1`, the growth was 11.2% (inactive).

Take `COc1ccc2c(c1)c(-c1nc(N)nnc1-c1c[nH]c3ccccc13)cn2C`: the growth is 3.5% (active).

As for `Nc1c(C(=O)Nc2ccc(Cl)cc2)sc2nc(-c3cnccn3)cc(-c3cccs3)c12`, the growth was 58.3% (inactive).

Take `Cc1cc(-c2ccc(Cl)cc2)n(Cc2nnc(SCC(=O)Nc3ccc(S(N)(=O)=O)cc3)n2-c2ccc([N+](=O)[O-])cc2)n1`: the growth is 76.8% (inactive).

As for `CCCCCc1ccc(S(=O)(=O)Nc2cc(-c3csc(NC(=O)CN4CCN(C)CC4)n3)ccc2N2CCN(C)CC2)cc1`, the growth was -48.8% (active).

`CCc1ccc(NC(=O)N[C@@H](Cc2cc(F)cc(F)c2)C(=O)N[C@@H]2C(=O)N3CCC[C@H]3C(=O)N3CCO[C@H](C)[C@H]3C(=O)N[C@@H](CO)C(=O)N3C[C@H](C)C[C@H]3C(=O)O[C@H]2C)c(F)c1`: the growth is 15.4% (inactive).

With `O=C1[C@@H]2Cc3c([nH]c4ccccc34)[C@H](c3c(Cl)cccc3Cl)N2C(=O)CN1C1CCN(Cc2ccccc2)CC1`, the growth was 29.3% (inactive).

With `COc1ccc(/C(N)=N/C(N)=N/c2nc3ccccc3s2)cc1`, the growth is 108% (inactive).

For the compound `O=C(Cn1cc[n+](CC(=O)c2ccc(-c3ccccc3)cc2)c1)Nc1cccc2cccnc12`, the growth is 14.5% (inactive).

As for `N=c1c2cc(-c3ccccc3)oc2ncn1/N=C/c1ccc(Cl)cc1`, the growth is 116% (inactive).

On to `O=C(COc1ccc(C2SCC(=O)N2c2ccccc2)cc1)c1ccccc1` (stereo not given), for which the growth is 96.2% (inactive).

In the case of `Clc1cccc(/C=N/Nc2nc(N/N=C/c3cccc(Cl)c3)nc(N3CCOCC3)n2)c1`, the growth was -9.74% (active).

As to `COc1ccc(-c2ccnc3c(C#N)c(Nc4ccccc4)nn23)cc1OC`, the growth is 71.1% (inactive).

Take `NC(N)=Nc1ccc(Nc2cccc(Oc3ccc(Cl)c(C(F)(F)F)c3)c2)cn1`: the growth is -67.4% (active).

Regarding `COC(=O)[C@@H](Cc1c[nH]c2ccccc12)NC(=O)CCCCOc1cc(O)c2c(=O)cc(-c3ccccc3)oc2c1`, the growth is 84.1% (inactive).

For `O=C(NNc1nc2cc(F)ccc2n2c(CN3CCC(O)C3)ccc12)c1cnccn1` (stereo not given), the growth is -14.8% (active).

Consider `COc1ccc(S(=O)(=O)n2cc(C=O)c3ccccc32)c(OC)c1`, for which the growth is 4.32% (active).
